# Laboratory results taken from PubChem BioAssay (NCI).
# Several values for one entry are separate records, joined by “and”; a condition that tells them apart may be missing. Equal entries are not always repeated. Compounds without any hit were thinned out: in the full panel of roughly 79,000, 15% have a hit. A number with no mark means an inactive call. Activity calls are given as the source filed them. Rule as the data show it: active = growth inhibition above about 70%; inactive = the rest.
# Key:
# [1] = NCI Yeast Anticancer Drug Screen. Data for the rad50 strain (AID 155);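 also: 0% = growth of vehicle-only cultures of the same strain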; conditions: S. cerevisiae rad50 strain growth inhibition; at 50.0 µM; hits give high values
# In short: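 A DNA repair-deficient yeast mutant serves as the test organism; compound-induced growth inhibition is calculated against vehicle-treated cells.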
# [2] = NCI Yeast Anticancer Drug Screen. Data for the mec2-1 strain (AID 157); conditions: S. cerevisiae mec2-1 strain, at 50.0 µM, hits give high values
# In short: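 Each compound was tested on mec2-1 yeast, a strain altered in DNA damage repair or cell cycle control. Growth inhibition is reported relative to vehicle.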
# [3] = NCI Yeast Anticancer Drug Screen. Data for the sgs1 mgt1 strain (AID 161);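 also: 0% = growth of cultures given vehicle only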; conditions: S. cerevisiae sgs1 mgt1 strain, at 50.0 µM, hits give high values
# In short: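 Mutant yeast exposed to compound; growth scored against vehicle-only wells.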
# [4] = NCI Yeast Anticancer Drug Screen. Data for the cln2 rad14 strain (AID 165);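 also: 0% = growth equal to vehicle treated cultures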; conditions: S. cerevisiae cln2 rad14 strain, at 50.0 µM, hits give high values
# In short: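 Test compounds were added to cln2 rad14 yeast cultures; inhibition of growth was then determined by comparison with vehicle treatment.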
# [5] = NCI Yeast Anticancer Drug Screen. Data for the bub3 strain (AID 167); conditions: S. cerevisiae bub3 mutant strain, at 50.0 µM, hits give high values
# In short: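 Inhibition values come from growth of compound-treated mutant yeast normalised to vehicle-treated controls.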
# [6] = NCI Yeast Anticancer Drug Screen. Data for the mlh1 rad18 strain (AID 175); conditions: S. cerevisiae mlh1 rad18 strain growth inhibition; at 50.0 µM; hits give high values
# In short: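 Inhibition values reflect reduced growth of mutant yeast versus vehicle-treated controls following compound exposure; the mutations affect DNA damage repair.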
Compound,growth inhibition [1],growth inhibition [2],growth inhibition [3],growth inhibition [4],growth inhibition [5],growth inhibition [6]
O=[N+]([O-])c1ccc(CCBr)cc1,28.8% and 30.2%,1.25% and 37.6%,13.4% and 34%,17.1% and 11.8%,36.3% and 3.2%,17.6% and -2.15%
NC(CCCc1ccc(N(CCCl)CCCl)cc1)C(=O)O (stereo unspecified),-1.55%,-3.45%,8.75%,-52.7%,-6.15%,-8.3%
COc1cccc(C=C(C#N)C#N)c1OC,-9.8%,-8.05%,-3.35%,5.05%,-3.8%,4.5%
COC(=O)c1ccc(C=C(C#N)C#N)cc1,-5.75%,-2.6%,-27.9%,30.6%,2.45%,-21%
CC1(C)[C@@H]2CC[C@]1(C)[C@H](OC(=O)C(Cl)(Cl)Cl)C2,-16.6%,-5.35%,-9.65%,-19.3%,26.8%,9.75%
c1ccc(-c2cccc(-c3ccccc3)c2)cc1,30.1%,15.3%,31.3%,-0.6%,24.6%,44%
O=C(Nc1cccs1)c1c(O)[nH]c(=S)[nH]c1=O,-1.35%,20.9%,25.1%,16.8%,7.05%,4.5%
CCOP(=O)(OCC)C(C)(C)OC(=O)NC(F)(F)F,-18.7%,-15.2%,-2.25%,5.25%,-10.1%,3%
CCOC(=O)C1Cc2ccc(OC)cc2C2=CC(=O)CCC21 (stereo unspecified),-13.4%,-16.9%,-9.4%,1.65%,5.4%,-1.15%
CCOP(O)(=S)OCC,16.8% and 9.55% and 2.25%,23.4% and 10.2% and 2.35%,11.6% and 7.65% and -4.2%,-2.05% and 20.1% and 6.7%,-15.8% and -14.5% and -14%,17% and 18.8% and 3.2%
O=c1c2ccccc2sc2c1c(N(CCCl)CCCl)cc1ccccc12,39.2%,5.5%,20.1%,17.5%,-5.85%,18.8%
Cc1c[n+]2ccc3ccccc3c2c2ccccc12,-3.9%,-10.9%,-8.65%,-78.2%,-3.2%,-11.7%
C=CC(C)(C)C12CC3C(=O)N/C(=C\c4cnc[nH]4)C(=O)N3C1Nc1ccccc12 (stereo unspecified),-33.4%,-11%,8.15%,1.45%,-6.3%,-14.8%
COc1ccc2c(c1OC)CC(N)C2O (stereo unspecified),9%,3.55%,7.8%,4.3%,15.2%,3.25%
Cc1ccc2[nH]cc(CCN(C)C)c2c1,22.6%,-16.5%,8.25%,7.65%,10.2%,19.6%
CN1CC(C(=O)NO)C=C2c3cccc4[nH]cc(c34)CC21 (stereo unspecified),8.8%,42.5%,23.5%,-3.7%,41.5%,14.4%
[CH3][Sn]([CH3])([Cl])[S]CCN,29.6%,32.5%,-5.55%,1.25%,-15.4%,18.6%
C1CN2CN3CCN(CN1C3)C2,13.1%,12.2%,20.9%,33.2%,10.2%,13.8%

Compound,growth inhibition [1],growth inhibition [2],growth inhibition [3],growth inhibition [4],growth inhibition [5],growth inhibition [6]
ClCCN(CCCl)c1ccc(-c2csc(Cc3ccccc3)n2)cc1,-2%,-7.35%,-2.7%,-20%,-4.3%,-19.9%
CSC(SC)P(=O)(Oc1ccccc1)Oc1ccccc1,-10.4%,2.85%,1.4%,4.45%,8.7%,10.6%
Cc1cc(Cl)nc(N)n1,-5.3%,4.55%,-5.4%,-13.9%,10.1%,-21.4%
CC1=NN(c2cccc(S(=O)(=O)O)c2)C(=O)C1N=Nc1cc(Cl)cc(S(=O)(=O)O)c1O.O.[Cr] (stereo unspecified),-19.4%,-25.1%,3.1%,-0.7%,8.35%,9.35%
Cc1cc(N(CCCl)CCCl)ccc1C1N(Cc2ccc(N(C)C)cc2)CCN1Cc1ccc(N(C)C)cc1,13.5%,1.55%,16.4%,-3.4%,1.6%,18.6%
CC(C)(C)C1(C)CN(N=O)C(=O)O1 (stereo unspecified),-5.05%,-9.7%,-9.5%,-26.1%,5.85%,-15.5%
N#C[CH2][Sn]([I])([c]1ccccc1)[c]1ccccc1,-12.5%,30.4%,1.15%,72% (active),-0.25%,1.9%
CN(C)CCSC(c1ccccc1)c1ccc(Br)cc1 (stereo unspecified),32.5%,20.1%,52.4%,58.6%,34.4%,62.2%
O=[N+]([O-])c1ccc(Cl)c([N+](=O)[O-])c1,99.2% (active),98.5% (active),99.2% (active),96.3% (active),98.7% (active),99.2% (active)
CC12CC(=O)C3C(CCC4CC=CCC43C)C1CCC2=O (stereo unspecified),22.1%,-12.5%,28.1%,5.8%,10%,24.5%
COc1cccc(OC)c1CCN,-27.9%,-5.3%,-11.4%,-1.1%,-24.8%,-36%
NC1CC2CCCCC2CC1c1ccccc1 (stereo unspecified),14.8%,19.4%,18.5%,11.9%,-5.85%,18.1%
Cc1ccc(S(=O)(=O)NNP(Br)(c2ccccc2)(c2ccccc2)c2ccccc2)cc1,26.3%,-1.1%,5.7%,-0.75%,5.35%,12.4%
O=C(Oc1ccc(S(=O)(=O)F)cc1Cl)c1ccccc1Cl,99.4% (active),99.6% (active),99.5% (active),99.3% (active),99.4% (active),99.4% (active)
COc1ccc(/C=C/C(=O)c2c(-c3ccccc3)nn(C)c(=O)c2N2CC2C)cc1 (stereo unspecified),-11.6%,19.9%,-10.4%,-7.2%,-4.8%,-13.4%
O.[Co].[NH2-].[NH2-].[NH2-].[NH2-].[NH2-],27.9%,-27.1%,36.2%,12.8%,24.2%,33.4%
O=C(O)C(=O)Cc1ccc2c(c1)OCO2,-3.8%,-19.3%,-28.6%,-32.9%,-20.2%,0.5%
Nc1n[nH]c(CCc2nc(N)n[nH]2)n1,22.8%,-12.2%,-18.1%,7.65%,11.6%,4.9%
